Reference: PubChem BioAssay AID2675 (National Center for Advancing Translational Sciences (NCATS), 2010)
The whole screen tested about 280,000 compounds, of which about 100 (0.036%) were called active. Inconclusive results (about 11%) are left out. The sample holds actives, similar compounds and a random draw of the others, so the mix is not that of the screen. Calls follow the shape of the dose curve; as a rule, active = well fitted inhibition curve with a large enough effect in the signal ratio, with a control signal flat (not every such curve was filed as active); inconclusive = small, poorly fitted or top-dose-only effect, or effect the other way, or a change in a side signal; inactive = no such curve, though single readings can be large or run the other way; the % refers to the signal ratio.

target: Muscleblind-like protein 1 (Homo sapiens) (UniProt Q9NR56); assay: qHTS Assay for Inhibitors of MBNL1-poly(CUG) RNA binding; conditions: TR-FRET MBNL1-His/biotin-(CUG)12 binding, 665/545 ratio; series mostly up to 57.5 µM
Sequence (Q9NR56 whole entry, looked up): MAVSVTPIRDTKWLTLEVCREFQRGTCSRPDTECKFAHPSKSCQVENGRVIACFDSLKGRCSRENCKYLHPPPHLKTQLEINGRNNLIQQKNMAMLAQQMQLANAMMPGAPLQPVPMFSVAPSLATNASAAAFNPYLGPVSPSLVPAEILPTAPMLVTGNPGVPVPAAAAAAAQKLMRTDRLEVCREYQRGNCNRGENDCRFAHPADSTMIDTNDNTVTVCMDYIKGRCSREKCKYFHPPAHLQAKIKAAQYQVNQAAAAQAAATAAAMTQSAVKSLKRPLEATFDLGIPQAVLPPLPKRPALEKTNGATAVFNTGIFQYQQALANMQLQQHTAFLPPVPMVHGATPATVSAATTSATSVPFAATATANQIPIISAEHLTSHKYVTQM
From the text: NIH Chemical Genomics Center [NCGC] NIH Molecular Libraries Probe Production Centers Network [MLPCN] MLPCN Grant: R03 MH087421-01 Assay Submitter (PI): Charles Thornton NCGC Assay Overview: Expanded CTG repeats in the 3' untranslated region of the DM protein kinase (DMPK) gene causes type I myotonic dystrophy (DM1). DM1 is a multi-systemic disease with a prevalence of 1/7000. Clinical features include myotonia, progressive muscle weakness and wasting, cardiac arrhythmia, insulin resistance, hypersomnolence, cataracts, and other symptoms. The pathogenic effect of expanded CTG repeats stems from deleterious effects of the mutant transcript. CUGexp mRNA accumulates in nuclear foci and sequesters proteins of the muscleblind family, of which MBNL1 is the most common family member in skeletal muscles. The binding interaction between MBNL1 and CUGexp tracts leads to deregulation of alternative splicing and is therefore a key molecular step in the pathogenesis of DM1. To target this binding interaction, we optimized a protein-RNA binding assay in 1536-well format for identification of small molecule inhibitors of biotinylated (CUG)12 and his-tagged MBNL1 binding. Protein-RNA complex of MBNL1-His and Biotin-(CUG)12 captures the detection reagents terbium-labeled anti-His antibody and streptavidin conjugated XL665. This brings the terbium label within close proximity to XL665 to allow time-resolved fluorescence resonance energy transfer (TR-FRET). Inhibitors of MBNL1-(CUG)12 binding will disrupt TR-FRET.
NCGC Assay Protocol Summary: This is a TR-FRET binding assay with MBNL1-His and Biotin-(CUG)12 RNA. The assay uses a ratiometric measurement. In the presence of MBNL1-(CUG)12 complex, the excitation energy is transferred to the XL665 acceptor label, causing emission at 665nm, while the 545nm donor signal […]. Data were normalized to the controls for basal activity (buffer only) and 100% activity (with MBNL1-(CUG)12). […] The final titration was 92 nM to 58 uM. (3) Add 1 ul of terbium labeled anti-His antibody (0.055 ng/ul final concentration) (4) Add 1 ul of streptavidin-XL665 (5 nM final concentration) (5) Incubate 60 min at room temperature (6) Detect the assay plate in a EnVision plate reader (PerkinElmer) with Ex=340 nm, Em1=665 nm and Em2=545 nm. Keywords: mytonic dystrophy type I, DM1, muscleblind like 1, MBNL1, CUG expansion, protein-RNA binding inhibitor, high throughput screening, MLSMR, MLSCN, NIH Roadmap, qHTS and NCGC

Activity change, negative = inhibition, inactive:
CCC1Sc2ccc(S(=O)(=O)CCC(=O)NCc3cccs3)cc2NC1=O (stereo not given)
CC(=O)N1c2ccc(S(=O)(=O)N3CCC(C(=O)N4CCN(c5ccccc5)CC4)CC3)cc2CC1C (stereo not given)
C[C@H](NC(=O)[C@@H]1Cc2ccccc2CN1C(=O)OC(C)(C)C)C(=O)NC1CCCC1
CCOc1ccc(CCNC(=O)CCc2nnc3ccc(N4CCCC4)nn23)cc1OCC
CC(C)(C)c1ccc(C(=O)N2CCN(CCNC(=O)C(=O)Nc3ccc(F)cc3)CC2)cc1
Cc1cc(C)c(SCCc2ccncc2)c(C)c1
CSc1ccccc1OCc1cc(C(=O)N(C)CCc2c(C)n[nH]c2C)no1
FC(F)(F)c1nnc2c3ccccc3c(Cl)nn12
O=C(C1CCC(=O)N(C2CC2)C1)N1CCN(c2ccc(Cl)cc2)CC1 (stereo not given)
COc1ccccc1N1CCN(S(=O)(=O)CCNC(=O)c2ccc(OC(C)C)cc2)CC1
COc1ccc(OC)c(CNC(=O)Cn2nc(C)c3c(C)n(-c4ccc(C)cc4)nc3c2=O)c1
CCCCC(CC)CNCc1cccn1CCN1CCOCC1 (stereo not given)
CCc1ccc(OCC(=O)NCC(c2ccc(Cl)cc2)N2CCCCC2)cc1 (stereo not given)
O=C(NCc1cccc(Cl)c1)C1CCC(=O)N(C2CC2)C1 (stereo not given)
CC(=O)c1cccc(NC(=O)CN2C(=O)c3cccnc3Oc3ccc(Cl)cc32)c1
CN(CC(=O)Nc1ccc(F)cc1)C(=O)c1ccc(-c2ccc(Cl)cc2)o1
Cc1cc(=O)n2[nH]c(-c3cccc(Cl)c3)cc2n1
CC(C)C[C@@H](COc1ccccc1)N1CCN(CC(C)C)CCC1=O
COc1ccc(OC)c(NC(=O)CN(C)CCOc2ccc(Br)cc2)c1
O=C(NCCCN1CCOCC1)c1ccc2c(c1)N(Cc1cccc(F)c1)C(=O)c1ccccc1S2
Cc1cc(CN(C)C(=O)c2cc(COc3ccc(C)c(C)c3)on2)n[nH]1
COc1ccc(OC)c(CCNC(=O)c2nn(C)c3c2CS(=O)(=O)c2ccccc2-3)c1
COc1ccc(-c2nn(-c3ccccc3)cc2/C=C2/SC(=S)N(CCCC(=O)O)C2=O)c(C)c1
CCc1ccc(C(CNc2nc(C(F)(F)F)nc3ccccc23)N(C)C)cc1 (stereo not given)
CCN(CC(=O)Nc1ccc(C)c(S(=O)(=O)N(C)C)c1)Cc1ccccc1
CC(C)c1ccc(N(C(=O)c2ccco2)C(C(=O)NC2CCCC2)c2cccnc2)cc1 (stereo not given)
COc1ccc(CCNCc2c(-c3ccccc3)n(C)c3ccccc23)cc1
Cc1ccc(-n2nc3c(=O)n(C(C)C(=O)NCc4ccc5c(c4)OCO5)nc(C)c3c2C)cc1 (stereo not given)
COc1ccc(CCNC(=O)c2ccccc2OCc2ccccc2)cc1
COc1ccc(NC(=O)c2cc([N+](=O)[O-])ccc2NC(=O)CNC2CCCCC2C)c(OC)c1 (stereo not given)
COc1ccc(CN(C)C(=O)c2cc(-c3ccc(C)cc3C)nc3ccccc23)c(OC)c1OC
COc1ccc(C(=O)c2c(C)c(CCC#N)n3ccccc23)c(OC)c1
CN(C(=O)CN1C(=O)/C(=C/c2ccc(Cl)cc2)SC1=S)C1CCS(=O)(=O)C1 (stereo not given)
CCCCCN(C(=O)CCC(=O)OCC(=O)NCc1ccc(OC)cc1)c1c(N)n(CCCC)c(=O)[nH]c1=O
CC(CCc1ccc(O)cc1)NCc1ccc(Cl)cc1Cl (stereo not given)
COc1cccc(OCC(O)CNC(=O)c2oc3c(C)c(C)ccc3c2C)c1 (stereo not given)
COc1ccc(C)cc1Nc1n[n+](-c2ccccc2)c(-c2cccc(Cl)c2Cl)s1
CCCCC(C(=O)NC(C)(C)C)N(Cc1ccccc1)C(=O)c1snc(C(N)=O)c1N (stereo not given)
COc1ccc(NC(=O)c2cccc3c2C(=O)N(CC2CCCO2)C3)cc1OC (stereo not given)
Cc1c(C(=O)NCC(c2ccco2)N2CCCC2)oc2ccc(Cl)cc12 (stereo not given)
